# From PubChem BioAssay (EPA / NIEHS)
# Inconclusive results are not listed. The source made the active and inactive calls. How the source made its calls: active means hit-call score of the fitted dose curve at least 0.9, where 1 is the maximum; inconclusive means response in the unintended direction; inactive means score below 0.9.
# How the values were obtained:
# [1] = Tanguay_ZF_120hpf_ActivityScore_legacy: (Legacy) Oregon State University Tanguay Lab 120 Hour Post-fertilization zebrafish Assay Score for Activity (AID 2283742);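 on AC50: dechorionated Tropical 5D wild-type zebrafish embryos held singly per well; static exposure from 6 hpf until 120 hpf at 28 °C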
# How it was run: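 Dechorionated Tropical 5D embryos, one per well from 6 hpf, statically exposed to 120 hpf at 28 °C in 0.64% DMSO. Mortality and malformations scored binary by brightfield microscopy; activity score combines 18 endpoints, fitted positively versus DMSO.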
# [2] = ACEA_AR_agonist_AUC_viability: ACEA Biosciences xCELLigence Real-Time Cell Analysis on Androgen Receptor Agonism for Viability (AID 2283775);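 on AC50: viability read 80 hours after compound addition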
# How it was run: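 Real-time impedance tracking of 22Rv1 growth, readings every 5 min for 5 h then hourly; area-under-curve viability endpoint at 80 hours, relative to DMSO. Compounds at eight concentrations, 1:4 steps, top 100 uM, n = 2.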
# [3] = system: chicken Androgen Receptor (AR), gene 422165; experiment: ATG_chAR_XSP1: Attagene TRANS-FACTORIAL Multi-Species (XSP1) HepG2 Assay for chicken Androgen Receptor (AR) (AID 2283768)
# How it was run: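 HepG2 cells transiently transfected with multiplexed GAL4-UAS reporter units expressing chimeric chicken AR-Gal4; 3 nM 6-alpha-fluorotestosterone for partial AR stimulation; 24 h after dosing, reporter mRNA by RT-PCR and capillary electrophoresis, gain-of-signal versus DMSO.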
# [4] = system: zebrafish Androgen Receptor (AR), gene 100005148; experiment: ATG_zfAR_XSP1: Attagene TRANS-FACTORIAL Multi-Species (XSP1) HepG2 Assay for zebrafish Androgen Receptor (AR) (AID 2283771)
# How it was run: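 HepG2 cells were transiently transfected with a zebrafish AR-GAL4 reporter system and partially stimulated with 3 nM 6-alpha-fluorotestosterone. Reporter mRNA was measured after 24 h dosing by RT-PCR with capillary electrophoresis, and gain-of-signal was fitted relative to DMSO.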
# [5] = target: zebrafish Estrogen Receptor (ESR1), esr1 (gene 259252) (UniProt P57717); experiment: ATG_zfER1_XSP1: Attagene TRANS-FACTORIAL Multi-Species (XSP1) HepG2 Assay for zebrafish Estrogen Receptor (ESR1) (AID 2283772)
# How it was run: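 Readout: fluorescent reporter mRNA, RT-PCR plus FAM labelling, HpaI digest, capillary electrophoresis; gain-of-signal fit vs DMSO. HepG2, transient multi-reporter TRANS (NR-GAL4 chimera), 24 h chemical exposure, 3 nM 6-alpha-fluorotestosterone co-added.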
# [6] = system: zebrafish Estrogen Receptor (ESR2B), gene 317733; experiment: ATG_zfER2b_XSP1: Attagene TRANS-FACTORIAL Multi-Species (XSP1) HepG2 Assay for zebrafish Estrogen Receptor (ESR2B) (AID 2283773)
# How it was run: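 HepG2 cells transiently transfected with GAL4-UAS reporter units for chimeric zebrafish ER2b-Gal4, with 3 nM 6-alpha-fluorotestosterone present; reporter mRNA measured 24 h after dosing by RT-PCR and capillary electrophoresis, gain versus DMSO.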
# [7] = system: frog Estrogen Receptor (ESR2), gene 100174814; experiment: ATG_frER2_XSP1: Attagene TRANS-FACTORIAL Multi-Species (XSP1) HepG2 Assay for frog Estrogen Receptor (ESR2) (AID 2283774)
# How it was run: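 HepG2 cells transiently transfected with GAL4-UAS reporter units expressing chimeric frog ER-Gal4; 3 nM 6-alpha-fluorotestosterone present. After 24 h dosing, reporter mRNA quantified by RT-PCR and capillary electrophoresis; gain-of-signal fitted relative to DMSO.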
# [8] = system: frog Estrogen Receptor (ESR1), gene 398734; experiment: ATG_frER1_XSP1: Attagene TRANS-FACTORIAL Multi-Species (XSP1) HepG2 Assay for frog Estrogen Receptor (ESR1) (AID 2283777)
# How it was run: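 HepG2 cells transiently transfected with frog ER–GAL4 chimera and GAL4-UAS reporter, with 3 nM 6-alpha-fluorotestosterone present; 24 h dosing, reporter mRNA quantified by RT-PCR and capillary electrophoresis, gain of signal versus DMSO.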
# [9] = system: zebrafish Estrogen Receptor (ESR2A), gene 317734; experiment: ATG_zfER2a_XSP1: Attagene TRANS-FACTORIAL Multi-Species (XSP1) HepG2 Assay for zebrafish Estrogen Receptor (ESR2A) (AID 2283778)
# How it was run: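 HepG2 cells transiently transfected with GAL4-UAS reporter units driven by a zebrafish ESR2A–Gal4 chimera; 24 h compound exposure with 3 nM 6-alpha-fluorotestosterone present. Reporter mRNA measured by RT-PCR with fluorescent capillary electrophoresis, fitted positive versus DMSO.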
# [10] = target: chicken Estrogen Receptor (ESR1), ESR1 (gene 396099) (UniProt P06212); experiment: ATG_chERa_XSP1: Attagene TRANS-FACTORIAL Multi-Species (XSP1) HepG2 Assay for chicken Estrogen Receptor (ESR1) (AID 2283779)
# How it was run: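 HepG2 cells transiently transfected with GAL4-UAS reporter units for chimeric chicken ERα-Gal4, dosed 24 h with 3 nM 6-alpha-fluorotestosterone present. Reporter mRNA by RT-PCR and capillary electrophoresis; gain-of-signal fit versus DMSO.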
# [11] = target: Luciferin 4-monooxygenase (Photinus pyralis) (UniProt P08659); experiment: CCTE_Simmons_QuantiLum_inhib_2: CCTE's Firefly Luciferase Inhibition Assay, Simmons Lab (AID 2283767);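 on AC50: potency for inhibitors that lower luciferase luminescence relative to DMSO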
# How it was run: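 Luminescence loss relative to DMSO vehicle defines inhibition; detection reagent containing 150 uM D-luciferin and 147 uM dATP (final, pH 7.8) is injected immediately before each read. Enzyme is preincubated with an 8-point titration (5 nM–87.5 uM final) for 30 min at 37C.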
# [12] = ACEA_AR_antagonist_AUC_viability: ACEA Biosciences xCELLigence Real-Time Cell Analysis on Androgen Receptor Antagonism for Viability (AID 2283776);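 further: 22Rv1 human prostate cancer cells growing on impedance electrode plates; hits lower the growth signal relative to DMSO meaning cytotoxicity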
# How it was run: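 Impedance read-out (RT-CES): area under growth curve at 80 h post-dose, loss of signal scored vs DMSO baseline. 22Rv1 cells; 8-pt 1:4 series, top 100 uM final, ≤0.5% DMSO; biological duplicate.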
# [13] = ArunA_CellTiter_hNC: Viability Assessment in the ArunA Biomedical's Oris Neural Crest (hNC) Cell Migration Assay (AID 2283752)
# How it was run: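 Cell titer was measured with the CellTiter Aqueous One reagent after 72 h of chemical dosing. Cells were H9-derived embryonic neural crest stem cells seeded on Matrigel, 60,000 per well, and given 16 h at 37C beforehand.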
# [14] = ArunA_CellTiter_hNP: Viability Assessment in the ArunA Biomedical's Oris Neural Crest (hNC) Cell Migration Assay (AID 2283753)
# How it was run: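 H9-derived hNP1 neuroprogenitors, 60,000/well on Matrigel, cultured 16 h, then 72 h chemical exposure in test medium. Cell titer via CellTiter Aqueous One; positive-direction fit vs DMSO.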
# [15] = ArunA_Migration_hNC: ArunA Biomedical's Oris Neural Crest (hNC) Cell Migration Assay (AID 2283755)
# How it was run: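 Human H9-derived neural crest stem cells, 60,000/well on Matrigel, 16 h at 37C, then 72 h chemical exposure after seeding-stopper removal. Migration into detection zone read as calcein-AM fluorescence (ex494/em517), relative to DMSO.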
# [16] = ArunA_NOG_NeuriteLength: ArunA Biomedical's Neurite Outgrowth (NOG) Assay for Neurite Length (AID 2283757)
# How it was run: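 Differentiated human H9-derived neurons were exposed for 48 h from seeding, then stained with Hoechst and βIII-tubulin. Automated high-content imaging gave total neurite length per valid neuron, counting processes >10 um. Loss of signal was scored versus DMSO.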
# [17] = system: Thyroperoxidase (TPO), gene 445522; experiment: CCTE_Simmons_GUA_TPO: CCTE's Guaiacol Assay for Thyroperoxidase (TPO) Inhibition, Simmons Lab (AID 2283750)
# How it was run: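 Porcine thyroid microsomes (25 ug) in 200mM potassium phosphate, preincubated 30 s at 37C with compound (8 concentrations, 5 nM–87.5 uM) and 35mM guaiacol; 1mM H2O2 starts reaction. Absorbance change at 450nm over first 80 s; loss of signal versus DMSO, three replicates.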
# Sequence of chicken Estrogen Receptor (ESR1), ESR1 (gene 396099) (P06212 whole entry, looked up, the tested form may be a part): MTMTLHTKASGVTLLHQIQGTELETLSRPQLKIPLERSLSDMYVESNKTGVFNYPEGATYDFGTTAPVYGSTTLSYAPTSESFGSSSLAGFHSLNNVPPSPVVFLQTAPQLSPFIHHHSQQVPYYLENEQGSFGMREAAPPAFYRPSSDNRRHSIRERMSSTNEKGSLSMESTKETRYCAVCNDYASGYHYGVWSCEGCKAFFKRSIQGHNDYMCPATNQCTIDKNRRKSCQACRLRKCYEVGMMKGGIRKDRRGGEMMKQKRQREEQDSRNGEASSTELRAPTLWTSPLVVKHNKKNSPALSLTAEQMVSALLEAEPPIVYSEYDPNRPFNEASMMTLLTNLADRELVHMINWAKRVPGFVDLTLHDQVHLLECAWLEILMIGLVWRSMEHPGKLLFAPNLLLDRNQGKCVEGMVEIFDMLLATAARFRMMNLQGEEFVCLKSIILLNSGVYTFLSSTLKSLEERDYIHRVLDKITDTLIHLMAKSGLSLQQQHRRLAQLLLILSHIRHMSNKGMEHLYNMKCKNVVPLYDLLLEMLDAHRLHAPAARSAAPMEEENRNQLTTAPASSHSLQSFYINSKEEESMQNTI
# Sequence of Luciferin 4-monooxygenase (Photinus pyralis) (P08659 whole entry, looked up): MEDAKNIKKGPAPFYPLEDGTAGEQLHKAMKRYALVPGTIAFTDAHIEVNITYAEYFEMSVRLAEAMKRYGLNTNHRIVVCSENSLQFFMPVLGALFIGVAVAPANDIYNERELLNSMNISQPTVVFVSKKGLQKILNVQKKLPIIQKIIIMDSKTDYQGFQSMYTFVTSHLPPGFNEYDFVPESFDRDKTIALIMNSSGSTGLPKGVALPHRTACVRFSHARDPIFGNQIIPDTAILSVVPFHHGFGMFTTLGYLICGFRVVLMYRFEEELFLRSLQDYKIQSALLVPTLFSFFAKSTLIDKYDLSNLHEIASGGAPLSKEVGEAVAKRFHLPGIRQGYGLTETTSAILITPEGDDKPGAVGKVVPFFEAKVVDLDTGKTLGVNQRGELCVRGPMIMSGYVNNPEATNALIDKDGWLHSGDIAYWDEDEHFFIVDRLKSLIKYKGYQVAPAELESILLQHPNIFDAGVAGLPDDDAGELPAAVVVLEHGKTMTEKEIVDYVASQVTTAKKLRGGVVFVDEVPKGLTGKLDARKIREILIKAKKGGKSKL
# Sequence of zebrafish Estrogen Receptor (ESR1), esr1 (gene 259252) (P57717 whole entry, looked up, the tested form may be a part): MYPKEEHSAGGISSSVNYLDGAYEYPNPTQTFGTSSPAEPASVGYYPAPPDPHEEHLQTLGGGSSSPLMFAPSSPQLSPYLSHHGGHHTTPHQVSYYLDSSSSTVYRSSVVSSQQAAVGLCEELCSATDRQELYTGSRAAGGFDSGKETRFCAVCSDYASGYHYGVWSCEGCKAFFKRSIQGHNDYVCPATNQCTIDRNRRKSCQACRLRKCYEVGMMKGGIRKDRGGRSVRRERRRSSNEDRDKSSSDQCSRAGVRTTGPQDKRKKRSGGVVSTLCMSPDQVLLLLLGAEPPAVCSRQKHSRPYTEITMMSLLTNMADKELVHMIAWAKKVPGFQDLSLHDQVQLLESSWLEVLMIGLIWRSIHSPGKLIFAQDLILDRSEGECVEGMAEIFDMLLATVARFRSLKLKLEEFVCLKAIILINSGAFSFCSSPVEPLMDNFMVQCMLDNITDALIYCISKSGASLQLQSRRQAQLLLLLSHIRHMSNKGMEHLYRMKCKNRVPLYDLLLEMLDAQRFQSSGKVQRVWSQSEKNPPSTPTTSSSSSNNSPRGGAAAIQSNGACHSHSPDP
smiles,measurement,setting,value
N#Cc1c[nH]cc1-c1cccc2c1OC(F)(F)O2,AC50,[1],26.9 µM (active)
same,AC50,[2],32.5 µM (active)
CC(C)NC(=O)N1CC(=O)N(c2cc(Cl)cc(Cl)c2)C1=O,outcome,[1],inactive
same,outcome,[3],inactive
same,outcome,[4],inactive
same,outcome,[5],inactive
same,AC50,[6],100 µM (active)
same,AC50,[7],100 µM (active)
same,AC50,[2],11.2 µM (active)
same,AC50,[8],100 µM (active)
same,outcome,[9],inactive
same,outcome,[10],inactive
CCOP(=O)(OCC)Oc1nc(Cl)c(Cl)cc1Cl,AC50,[1],1.15 µM (active)
same,outcome,[11],inactive
same,AC50,[12],72.7 µM (active)
CCN(CC)c1nc(C)cc(OP(=S)(OC)OC)n1,outcome,[1],inactive
same,outcome,[11],inactive
same,AC50,[12],83.3 µM (active)
COCc1cnc(C2=NC(C)(C(C)C)C(=O)N2)c(C(=O)O)c1 (centres undefined),outcome,[1],inactive
same,outcome,[13],inactive
same,outcome,[14],inactive
same,outcome,[15],inactive
same,outcome,[16],inactive
Clc1nc(Cl)nc(Nc2ccccc2Cl)n1,outcome,[1],inactive
same,AC50,[11],8.85 µM (active)
same,outcome,[12],inactive
O=C(Nc1ccccc1-c1ccc(Cl)cc1)c1cccnc1Cl,outcome,[1],inactive
same,AC50,[2],61.3 µM (active)
same,AC50,[12],50 µM (active)
C=CCOC(=O)C(C)(C)OC(=O)c1cc(-n2c(=O)cc(C(F)(F)F)n(C)c2=O)ccc1Cl,outcome,[1],inactive
same,AC50,[2],50.5 µM (active)
same,AC50,[12],50.5 µM (active)
CCOc1nc(C(Cl)(Cl)Cl)ns1,outcome,[1],inactive
same,outcome,[11],inactive
same,outcome,[2],inactive
same,outcome,[12],inactive
COCC(C)N(C(=O)CCl)c1c(C)csc1C (centres undefined),AC50,[1],29.2 µM (active)
same,outcome,[2],inactive
same,AC50,[12],33 µM (active)
O=P(O)(O)CCCl,outcome,[1],inactive
same,outcome,[11],inactive
same,outcome,[12],inactive
N#CN=C1SCCN1Cc1ccc(Cl)nc1,outcome,[1],inactive
same,outcome,[2],inactive
same,outcome,[12],inactive
COP(=S)(OC)Oc1ccc([N+](=O)[O-])c(C)c1,outcome,[1],inactive
same,outcome,[17],inactive
same,outcome,[11],inactive
same,outcome,[5],inactive
same,AC50,[6],74.4 µM (active)
same,AC50,[7],65.9 µM (active)
same,AC50,[12],71.9 µM (active)
same,AC50,[8],48.9 µM (active)
same,outcome,[9],inactive
same,AC50,[10],43.2 µM (active)
CC1(C)CCC(=Cc2ccc(Cl)cc2)C1(O)Cn1cncn1 (centres undefined),outcome,[1],inactive
same,outcome,[5],inactive
same,AC50,[7],56.6 µM (active)
same,outcome,[12],inactive
same,outcome,[8],inactive
same,outcome,[9],inactive
same,AC50,[10],3.53 µM (active)
CC(C)=CC1C(C(=O)OCc2coc(Cc3ccccc3)c2)C1(C)C (centres undefined),outcome,[1],inactive
same,outcome,[11],inactive
same,AC50,[2],46 µM (active)
same,AC50,[12],40.4 µM (active)
Cc1cnc(C2=NC(C)(C(C)C)C(=O)N2)c(C(=O)O)c1 (centres undefined),outcome,[1],inactive
same,outcome,[11],inactive
same,outcome,[12],inactive
